Activity calls are given as the source filed them.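 How the source made its calls: active means cell event count below 40, meaning activity score above 60 where score is 100 minus count; inactive means the rest.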
Assay: LNCaP cell loss by flow event count, confirmation, cytotoxicity control for prostate differentiation activator project, single point (AID 1076);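 further: counts scatter-gated live cells after medium removal discards detached dead cells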
Conditions: flow cytometry event count, 4 d, stronger effect = lower value

In the case of `CCOc1ccc(OCC)c(NC(=O)C2CCCN(S(=O)(=O)c3c(C)noc3C)C2)c1` (stereo not drawn), the cell event count (at 100 µM) is reported as 187 (inactive) and the cell event count (event count, at 10 µM) is reported as 260.
In the case of `Cc1cc(NC(=O)CSc2nnc(Cn3c(=O)sc4ccccc43)n2-c2ccccc2C)no1`, the cell event count (at 100 µM) is reported as 200 (inactive) and the cell event count (event count, at 10 µM) is reported as 121.
With `CN(CC(=O)Nc1ccc2c(c1)OCCO2)S(=O)(=O)c1cccc2cccnc12` the cell event count (at 100 µM) was 95 (inactive) and the cell event count (event count, at 10 µM) was 156.
In the case of `CCCCOc1ccccc1NC(=O)Cn1c(-c2nonc2N)nc2ccccc21`, the cell event count (at 100 µM) is reported as 99 (inactive) and the cell event count (event count, at 10 µM) is reported as 86.5.
In the case of `COc1ccc(Cc2n[nH]c(=O)c3ccccc23)cc1OC`, the cell event count (at 100 µM) is reported as 207 (inactive) and the cell event count (event count, at 10 µM) is reported as 111.
With `CCN(CCNC(=O)C1CCCN(Cc2nc(-c3ccc(OC)cc3)oc2C)C1)c1ccccc1` (stereo not drawn) the cell event count (at 100 µM) was 18 (inactive) and the cell event count (event count, at 10 µM) was 146.
In the case of `Cc1ccc(-c2noc(CCC(=O)NCCCN3CCN(c4ccc(F)cc4)CC3)n2)cc1`, the cell event count (at 100 µM) is reported as 14 (inactive) and the cell event count (event count, at 10 µM) is reported as 98.
With `COc1ccc(Nc2nc(N3CCCC3)c3ccccc3n2)cc1` the cell event count (at 100 µM) was 50 (inactive) and the cell event count (event count, at 10 µM) was 180.
In the case of `COc1cc(C2C3=C(Nc4ncnn42)c2ccccc2CC3)cc(OC)c1OC` (stereo not drawn), the cell event count (at 100 µM) is reported as 295 (inactive) and the cell event count (event count, at 10 µM) is reported as 428.

From PubChem BioAssay AID1076 (NMMLSC, 2008)
